Data published in PubChem BioAssay (Tox21).
Several values for one entry are separate records, joined by “and”; a condition that tells them apart may be missing. Equal entries are not always repeated. Records with an inconclusive call do not appear. Some structures have more than one record in an assay (separate samples or runs), and their calls can disagree. Activity calls are given as the source filed them. Unless noted, calls come from the whole dose curve; as a rule, active = well fitted curve in the direction sought with a large enough effect in the repeat runs; inconclusive = weak or mixed curves; inactive = no such curve, though single readings can be large; an effect the other way counts as inactive or inconclusive.

What was measured:
[1] = qHTS assay to identify small molecule antagonists of the glucocorticoid receptor (GR) signaling pathway - cell viability counter screen (AID 720693); note: nearly all actives have a fitted effect of over 55% in size
[2] = qHTS assay for identifying genotoxic compounds that show differential cytotoxicity against isogenic chicken DT40 cell lines with known DNA damage response pathways - wild type cell line (AID 743012); note: nearly all actives have a fitted effect of over 60% in size; note: potency is the fitted concentration of half-maximal effect
Method in brief: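 Endpoint: CellTiter-Glo luminescence, 30 min RT. Cells: wild type DT40, 300/well. Exposure: compounds in DMSO, 40 h, 37 C/5% CO2, after ~0.5 h pre-incubation.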

[3] = qHTS assay for identifying genotoxic compounds that show differential cytotoxicity against isogenic chicken DT40 cell lines with known DNA damage response pathways - Rev3 mutant cell line (AID 743014); note: nearly all actives have a fitted effect of over 55% in size; note: potency is the fitted concentration of half-maximal effect
[4] = qHTS assay for identifying genotoxic compounds that show differential cytotoxicity against isogenic chicken DT40 cell lines with known DNA damage response pathways - Rad54/Ku70 mutant cell line (AID 743015); note: nearly all actives have a fitted effect of over 60% in size; note: potency is the fitted concentration of half-maximal effect
[5] = qHTS assay to identify small molecule antagonists of the androgen receptor (AR) signaling pathway - cell viability counter screen (AID 743033; note: nearly all actives have a fitted effect of over 45% in size)
[6] = qHTS assay to identify small molecule antagonists of the androgen receptor (AR) signaling pathway using the MDA cell line - cell viability counter screen (AID 743041; note: nearly all actives have a fitted effect of over 45% in size)
Method in brief: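 Cytotoxicity counter screen: MDA-kb2 AR-luc cells, compound + R1881, 16 h, 37C, 0% CO2; CellTiter-Fluor added at 15.5 h, fluorescence read after 30 min.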

[7] = target: Androgen receptor (Homo sapiens) (UniProt P10275); assay: qHTS assay to identify small molecule agonists of the androgen receptor (AR) signaling pathway using the MDA cell line (AID 743040; note: nearly all actives have a fitted effect of over 20% in size; note: potency is the fitted concentration of half-maximal effect)
Method in brief: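 Luciferase read-out, ONE-Glo, 30 min RT. Cells: MDA-kb2 AR-luc, MMTV promoter with AR and GR response elements. Compound exposure 16 h, 37C, 0% CO2, after 5 h pre-incubation. qHTS agonist mode.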

[8] = target: Androgen receptor (Homo sapiens) (UniProt P10275); assay: qHTS assay to identify small molecule antagonists of the androgen receptor (AR) signaling pathway using the MDA cell line (AID 743042; note: nearly all actives have a fitted effect of over 55% in size)
Method in brief: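 MDA-kb2 breast carcinoma cells carrying MMTV-luciferase (AR/GR responsive) were co-treated with compounds and the agonist R1881 for 16 h at 37C. Inhibition read as ONE-Glo luminescence; CellTiter-Fluor fluorescence measured in parallel for cytotoxicity.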

[9] = target: Androgen receptor (Homo sapiens) (UniProt P10275); assay: qHTS assay to identify small molecule agonists of the androgen receptor (AR) signaling pathway (AID 743036; active = well fitted activation curve with a large enough effect in the signal ratio in the repeat runs, with a control signal flat, not every such curve was filed as active; the % refers to the signal ratio)
Method in brief: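 HEK293 cells stably carrying a UAS-driven beta-lactamase reporter (GeneBLAzer AR-UAS-bla-GripTite) were plated at 2,000 cells/well, rested 4 h at 37C, then exposed to compounds in DMSO for 16 h. LiveBLAzer B/G FRET substrate was added for 2 h at room temperature; fluorescence read.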

[10] = target: Androgen receptor (Homo sapiens) (UniProt P10275); assay: qHTS assay to identify small molecule antagonists of the androgen receptor (AR) signaling pathway (AID 743035; active = well fitted inhibition curve with a large enough effect in the signal ratio in the repeat runs, not every such curve was filed as active; the % refers to the signal ratio)
Method in brief: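 R1881 agonist challenge of a HEK293 UAS-beta-lactamase AR reporter line in the presence of compound (16 h, 37C); signal taken as FRET fluorescence after 2 h with LiveBLAzer B/G substrate at room temperature.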

Measured: Potency

Sequence of Androgen receptor (Homo sapiens) (P10275 whole entry, looked up): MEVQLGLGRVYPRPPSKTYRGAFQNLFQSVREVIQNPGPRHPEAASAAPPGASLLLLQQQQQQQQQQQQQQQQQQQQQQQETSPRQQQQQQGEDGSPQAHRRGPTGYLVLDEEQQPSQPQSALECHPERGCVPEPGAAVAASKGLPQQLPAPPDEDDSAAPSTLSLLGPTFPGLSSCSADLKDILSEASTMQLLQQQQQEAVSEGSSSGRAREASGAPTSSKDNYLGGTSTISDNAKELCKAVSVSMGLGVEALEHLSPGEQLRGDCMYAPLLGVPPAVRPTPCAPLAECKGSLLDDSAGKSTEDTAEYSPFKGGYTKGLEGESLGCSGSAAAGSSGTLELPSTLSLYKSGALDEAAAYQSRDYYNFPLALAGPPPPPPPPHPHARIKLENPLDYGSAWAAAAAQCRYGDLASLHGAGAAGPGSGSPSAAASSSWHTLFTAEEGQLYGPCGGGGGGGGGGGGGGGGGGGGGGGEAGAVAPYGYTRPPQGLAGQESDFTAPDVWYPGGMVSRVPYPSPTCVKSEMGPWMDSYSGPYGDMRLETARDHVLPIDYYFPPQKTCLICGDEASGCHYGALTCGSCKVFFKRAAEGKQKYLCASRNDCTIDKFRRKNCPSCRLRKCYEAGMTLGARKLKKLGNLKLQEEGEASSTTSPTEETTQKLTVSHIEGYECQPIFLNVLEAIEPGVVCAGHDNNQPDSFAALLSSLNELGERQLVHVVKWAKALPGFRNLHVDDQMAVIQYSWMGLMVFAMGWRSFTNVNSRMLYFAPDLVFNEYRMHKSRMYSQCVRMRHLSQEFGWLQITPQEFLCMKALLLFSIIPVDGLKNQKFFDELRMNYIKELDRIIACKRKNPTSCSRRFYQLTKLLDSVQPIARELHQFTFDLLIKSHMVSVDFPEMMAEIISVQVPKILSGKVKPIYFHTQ

O=C(O)CCNC(=O)c1ccc(N=Nc2ccc(O)c(C(=O)O)c2)cc1
inactive: [1] | [2] | [3] | [4] | [5] | [6]

COC(=O)CCCC(=O)O
inactive: [1] | [2] | [3] | [4] | [5] | [6]

CC12CCC(CC1=O)C2(C)C (stereo not drawn)
inactive: [1] | [2] | [3] | [4] | [5] | [6]

Nc1cc(N)cc(C(=O)O)c1
inactive: [1] | [2] | [3] | [4] | [5] | [6]

C=C(C)[C@@H]1CCC2=CC(=O)C[C@@H](C)[C@]2(C)C1
inactive: [1] | [2] | [3] | [4] | [5] | [6]

CCCC=O
inactive: [1] | [2] | [3] | [4] | [5] | [6]

CN(C)CCOC(c1ccc(Cl)cc1)c1ccccn1 (stereo not drawn)
inactive: [1] | [2] | [3] | [4] | [5] | [6]

C=C(C)[C@H]1CC=C(C)CC1
inactive: [1] | [2] | [3] | [4] | [5] | [6]

COC(=O)c1ccc(C(=O)OC)c(C(=O)OC)c1
inactive: [1] | [2] | [3] | [4] | [5] | [6]

CC(C)COC(=O)c1ccccc1O
active: [3] 24.3 µM
inactive: [1] | [2] | [4] | [5] | [6]

CC/C=C\C#N
inactive: [1] | [2] | [3] | [4] | [5] | [6]

CC(=O)O[C@H](CC(=O)[O-])C[N+](C)(C)C
inactive: [1] | [2] | [3] | [4] | [5] | [6]

OC/C=C/c1ccccc1
inactive: [1] | [2] | [3] | [4] | [5] | [6]

COc1cc(CCC(C)=O)ccc1O
inactive: [1] | [2] | [3] | [4] | [5] | [7] | [6] | [8]

CCCCc1ccc(N)cc1
inactive: [1] | [2] | [3] | [4] | [5] | [6]

OCC(CO)(CO)COCC(CO)(CO)CO
inactive: [1] | [2] | [3] | [4] | [5] | [6]

C=C(C)C1CC=C(C)C(O)C1 (stereo not drawn)
inactive: [1] | [2] | [3] | [4] | [5] | [6]

CC(C)c1cccc(C(C)C)c1N
inactive: [1] | [2] | [3] | [4] | [5] | [6]

COCCOC(=O)CC#N
inactive: [1] | [2] | [3] | [4] | [5] | [6]

Nc1nc(F)nc2c1ncn2[C@@H]1O[C@H](CO)[C@@H](O)[C@@H]1O
active: [2] 841 nM and 1.68 µM | [3] 596 nM and 1.88 µM | [4] 1.33 µM and 2.66 µM
inactive: [1] | [5] | [6]

CN(C)N=Nc1ccccc1
inactive: [1] | [2] | [3] | [4] | [5] | [6]

NC(=O)c1c(Cl)cccc1Cl
inactive: [1] | [2] | [3] | [4] | [5] | [6]

CCc1cc(S(=O)(=O)O)c2cc(C(C)C)cccc1-2
inactive: [1] | [2] | [3] | [4] | [5] | [6]

O=C(O)c1ccccc1-c1ccc(C(F)(F)F)cc1
inactive: [1] | [2] | [3] | [4] | [5] | [6]

CCC(=O)Nc1cccc(N)c1
inactive: [1] | [2] | [3] | [4] | [5] | [6]

CC(O)CN(CCCN(C)C)CCCN(C)C (stereo not drawn)
inactive: [1] | [2] | [3] | [4] | [5] | [6]

O=C(O)c1ccccc1S
inactive: [1] | [2] | [3] | [4] | [5] | [6]

C[N+](C)(C)CC[N+]1(C)Cc2c(Cl)c(Cl)c(Cl)c(Cl)c2C1
inactive: [1] | [2] | [3] | [4] | [5] | [6]

CC(C)N1C(=O)c2ccccc2C1=O
inactive: [1] | [2] | [3] | [4] | [5] | [6]

O=C(O)C(O)[C@H](O)[C@@H](O)[C@H](O)[C@H](O)CO (stereo partly drawn)
inactive: [1] | [2] | [3] | [4] | [5] | [6]

CCCCOCC(C)OCC(C)O (stereo not drawn)
inactive: [1] | [2] | [3] | [4] | [5] | [6]

O=C1OC(=O)c2cc([N+](=O)[O-])ccc21
inactive: [1] | [2] | [3] | [4] | [5] | [6]

CO
inactive: [1] | [2] | [3] | [4] | [5] | [6]

NS(=O)(=O)c1cc(C2(O)NC(=O)c3ccccc32)ccc1Cl (stereo not drawn)
inactive: [1] | [2] | [3] | [4] | [5] | [6]

CC(C)(O)C(=O)c1ccc(OCCO)cc1
inactive: [1] | [2] | [3] | [4] | [5] | [6]

CCCCCCCCCCCCCCCCCC(=O)OCCCCCCCCCCCCCC(C)C
inactive: [1] | [2] | [3] | [4] | [5] | [6]

Cc1ccc(Nc2ccc(O)c3c2C(=O)c2ccccc2C3=O)cc1
inactive: [1] | [2] | [3] | [4] | [5] | [6]

CCOC(=O)[C@H](CCc1ccccc1)N[C@@H](C)C(=O)N1CCC[C@H]1C(=O)O
inactive: [1] | [2] | [3] | [4] | [5] | [6]

CCCCCC[C@@H](CCC)C(=O)O
inactive: [1] | [2] | [3] | [4] | [5] | [6]

CO[Si](CCCNCCC[Si](OC)(OC)OC)(OC)OC
inactive: [1] | [2] | [3] | [4] | [5] | [6]

N#CCN(CC#N)CCN(CC#N)CC#N
inactive: [1] | [2] | [3] | [4] | [5] | [6]

CCCCCOC(=O)Nc1nc(=O)n([C@@H]2O[C@H](C)[C@@H](O)[C@H]2O)cc1F
inactive: [1] | [2] | [3] | [4] | [5] | [6]

NC(=O)c1ncn([C@@H]2O[C@H](CO)[C@@H](O)[C@H]2O)c1O
inactive: [1] | [2] | [3] | [4] | [5] | [6]

CCN(CC)C(=O)c1ccc(O)c(OC)c1
inactive: [1] | [2] | [3] | [4] | [5] | [6]

CC(=O)N[C@@H](CCC(N)=O)C(=O)O
inactive: [1] | [2] | [3] | [4] | [5] | [6]

COc1cc(C)cc(O)c1
inactive: [1] | [2] | [3] | [4] | [5] | [6]

C#CC(C)(O)CC(C)C (stereo not drawn)
inactive: [1] | [2] | [3] | [4] | [5] | [6]

CCC(C)OC(=O)N1CCCCC1CCO (stereo not drawn)
inactive: [1] | [2] | [3] | [4] | [5] | [6]

[O-][N+](=Nc1ccccc1)c1ccccc1
26.6 µM (active) and inactive: [4]
inactive: [1] | [2] | [3] | [5] | [6]

CCCCCCCCCCCCCCC
inactive: [1] | [2] | [3] | [4] | [5] | [6]

CCCc1ccc(N)cc1
inactive: [1] | [2] | [3] | [4] | [5] | [6]

COC[C@H](c1ccc(C(F)(F)F)cc1)N1CCN(C2(C)CCN(C(=O)c3c(C)ncnc3C)CC2)C[C@H]1C
active: [2] 29.8 µM
inactive: [1] | [4] | [5] | [6]

OC1OC[C@@H](O)[C@H](O)[C@H]1O (stereo partly drawn)
inactive: [1] | [2] | [3] | [4] | [5] | [6]

CCCCCN(CCCCC)C(=O)C(CCC(=O)O)NC(=O)c1ccc(Cl)c(Cl)c1 (stereo not drawn)
inactive: [1] | [2] | [4] | [5] | [9] | [7] | [6] | [8]

Cc1cc(C)c(NC(=O)CN(CC(=O)O)CC(=O)O)c(C)c1Br
inactive: [1] | [2] | [3] | [4] | [5] | [6]

CC(C)(C)C(=O)/C=C/c1ccc(Cl)cc1
inactive: [1] | [2] | [5] | [6]

CCN(CC)S(=O)(=O)c1ccc(C(=O)O)cc1
inactive: [1] | [2] | [3] | [4] | [5] | [6]

CCN1CCN(c2cc3c(cc2F)c(=O)c(C(=O)O)cn3C2CC2)CC1
inactive: [1] | [2] | [3] | [5] | [10] | [9] | [7] | [6] | [8]

C1=C\CC/C=C\CC/C=C\CC/1
inactive: [1] | [2] | [3] | [4] | [5] | [6]

Cc1nc(-c2ccc(OCC(C)C)c(C#N)c2)sc1C(=O)O
inactive: [1] | [2] | [5] | [6] | [8]
active: [7] 1.19 µM

NCCNC(=O)c1ccc(Cl)cn1
inactive: [1] | [2] | [4] | [5]

NCCN1CCNC1=O
inactive: [1] | [2] | [4] | [5] | [6]

OC[C@H]1O[C@@H]2O[C@H]3[C@H](O)[C@@H](O)[C@@H](O[C@H]4[C@H](O)[C@@H](O)[C@@H](O[C@H]5[C@H](O)[C@@H](O)[C@@H](O[C@H]6[C@H](O)[C@@H](O)[C@@H](O[C@H]7[C@H](O)[C@@H](O)[C@@H](O[C@H]8[C@H](O)[C@@H](O)[C@@H](O[C@H]9[C@H](O)[C@@H](O)[C@@H](O[C@H]1[C@H](O)[C@H]2O)O[C@@H]9CO)O[C@@H]8CO)O[C@@H]7CO)O[C@@H]6CO)O[C@@H]5CO)O[C@@H]4CO)O[C@@H]3CO
inactive: [1] | [2] | [4] | [5] | [6]
